For the first assay, the target named is PROP1 (Homo sapiens, UniProt O75360 56-141). The assay is described as follows: PBM; 200 nM protein, PBS. The note with it: dsDNA, one strand shown.
Sequence of PROP1 (Homo sapiens, UniProt O75360 56-141) (O75360 56-141): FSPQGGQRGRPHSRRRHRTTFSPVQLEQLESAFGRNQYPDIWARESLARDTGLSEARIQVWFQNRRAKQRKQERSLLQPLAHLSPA
As to AATCACCT, the binding signal is 8.74 upbm affinity estimate (log intensity, higher = more binding, comparable within an allelic series).
The same measure, in the same setting: as for AACTAAAT, the figure is 9.34 upbm affinity estimate (log intensity, higher = more binding, comparable within an allelic series); as for AAATCATG, 8.42 upbm affinity estimate (log intensity, higher = more binding, comparable within an allelic series).
As for AAGTTAAG, the binding signal was 7.89 upbm affinity estimate (log intensity, higher = more binding, comparable within an allelic series).
As to ATTACTAA, the binding signal is 9.85 upbm affinity estimate (log intensity, higher = more binding, comparable within an allelic series).
Consider ATATTTGC, for which the binding signal is 8.36 upbm affinity estimate (log intensity, higher = more binding, comparable within an allelic series).
Take GGATGCAC: the binding signal is 6.71 upbm affinity estimate (log intensity, higher = more binding, comparable within an allelic series).
Turning to GGAACGCC, the binding signal is 6.7 upbm affinity estimate (log intensity, higher = more binding, comparable within an allelic series).
With CACGTCGC, the binding signal was 6.91 upbm affinity estimate (log intensity, higher = more binding, comparable within an allelic series).
The same measure, in the same setting: as for CCGATGGC, the figure is 6.65 upbm affinity estimate (log intensity, higher = more binding, comparable within an allelic series); as for AACTATAT, 8.71 upbm affinity estimate (log intensity, higher = more binding, comparable within an allelic series).
For the sequence GGCTGACC, the binding signal is 6.72 upbm affinity estimate (log intensity, higher = more binding, comparable within an allelic series).
As for GCATCTCC, the binding signal was 6.85 upbm affinity estimate (log intensity, higher = more binding, comparable within an allelic series).
In the case of GTGCGCCA, the binding signal was 6.79 upbm affinity estimate (log intensity, higher = more binding, comparable within an allelic series).
Consider CCTGTTAC, for which the binding signal was 7.8 upbm affinity estimate (log intensity, higher = more binding, comparable within an allelic series).
Regarding CCGCACCC, the binding signal is 6.68 upbm affinity estimate (log intensity, higher = more binding, comparable within an allelic series).
Turning to CGGCTCCA, the binding signal is 6.66 upbm affinity estimate (log intensity, higher = more binding, comparable within an allelic series).
As for TCCAATCA, the binding signal was 8.66 upbm affinity estimate (log intensity, higher = more binding, comparable within an allelic series).
Same read-out and setting: as for ACGGTAGG, the figure is 6.51 upbm affinity estimate (log intensity, higher = more binding, comparable within an allelic series); as for ATCACTAA, 8.89 upbm affinity estimate (log intensity, higher = more binding, comparable within an allelic series); as for AATTGGCG, 9.12 upbm affinity estimate (log intensity, higher = more binding, comparable within an allelic series).
Turning to GCGGCCGA, the binding signal is 6.81 upbm affinity estimate (log intensity, higher = more binding, comparable within an allelic series).
As to AATGGGGC, the binding signal is 8.17 upbm affinity estimate (log intensity, higher = more binding, comparable within an allelic series).
CTCTGGAA: the binding signal was 6.65 upbm affinity estimate (log intensity, higher = more binding, comparable within an allelic series).
Regarding GGTAAATA, the binding signal is 8.63 upbm affinity estimate (log intensity, higher = more binding, comparable within an allelic series).
Turning to CCTTCGGC, the binding signal is 6.66 upbm affinity estimate (log intensity, higher = more binding, comparable within an allelic series).
On the same count and under the same terms, as for AATCACAT, the figure is 9.48 upbm affinity estimate (log intensity, higher = more binding, comparable within an allelic series).
The same measure, in the same setting: as for CTTGGGTC, the figure is 6.81 upbm affinity estimate (log intensity, higher = more binding, comparable within an allelic series); as for CCGAGTTA, 8.19 upbm affinity estimate (log intensity, higher = more binding, comparable within an allelic series); as for ATGACCAA, 8.15 upbm affinity estimate (log intensity, higher = more binding, comparable within an allelic series).
On to CACGACGA, for which the binding signal was 6.69 upbm affinity estimate (log intensity, higher = more binding, comparable within an allelic series).
Take TACCCTAA: the binding signal is 8.09 upbm affinity estimate (log intensity, higher = more binding, comparable within an allelic series).
Regarding GATAGTTA, the binding signal was 8.6 upbm affinity estimate (log intensity, higher = more binding, comparable within an allelic series).
GCTCCTCC: the binding signal was 6.62 upbm affinity estimate (log intensity, higher = more binding, comparable within an allelic series).
Take CTCAGCGC: the binding signal was 6.82 upbm affinity estimate (log intensity, higher = more binding, comparable within an allelic series).
Consider GCTCCGCA, for which the binding signal was 6.82 upbm affinity estimate (log intensity, higher = more binding, comparable within an allelic series).

The target in a further assay is PROP1 (Homo sapiens, UniProt O75360 56-141, R99H). The assay is described as follows: PBM; 200 nM protein, PBS. The note with it: dsDNA, one strand shown.
Sequence of PROP1 (Homo sapiens, UniProt O75360 56-141, R99H) (O75360 56-141 R99H): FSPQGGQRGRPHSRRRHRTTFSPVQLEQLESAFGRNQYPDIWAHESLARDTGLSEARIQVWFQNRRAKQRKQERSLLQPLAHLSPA
As to AACTAAAT, the binding signal was 8.6 upbm affinity estimate (log intensity, higher = more binding, comparable within an allelic series).
On to ATTACTAA, for which the binding signal was 9.4 upbm affinity estimate (log intensity, higher = more binding, comparable within an allelic series).
Turning to ATATTTGC, the binding signal is 7.99 upbm affinity estimate (log intensity, higher = more binding, comparable within an allelic series).
With GGATGCAC, the binding signal was 6.74 upbm affinity estimate (log intensity, higher = more binding, comparable within an allelic series).
GGAACGCC: the binding signal was 6.87 upbm affinity estimate (log intensity, higher = more binding, comparable within an allelic series).
For the sequence CACGTCGC, the binding signal is 6.79 upbm affinity estimate (log intensity, higher = more binding, comparable within an allelic series).
As for CCGATGGC, the binding signal was 6.61 upbm affinity estimate (log intensity, higher = more binding, comparable within an allelic series).
As to GGCTGACC, the binding signal was 6.74 upbm affinity estimate (log intensity, higher = more binding, comparable within an allelic series).
In the case of GCATCTCC, the binding signal is 6.93 upbm affinity estimate (log intensity, higher = more binding, comparable within an allelic series).
For the sequence GTGCGCCA, the binding signal was 6.83 upbm affinity estimate (log intensity, higher = more binding, comparable within an allelic series).
In the case of CCGCACCC, the binding signal was 6.9 upbm affinity estimate (log intensity, higher = more binding, comparable within an allelic series).
For the sequence CGGCTCCA, the binding signal is 6.76 upbm affinity estimate (log intensity, higher = more binding, comparable within an allelic series).
On to TCCAATCA, for which the binding signal is 8.18 upbm affinity estimate (log intensity, higher = more binding, comparable within an allelic series).
With ACGGTAGG, the binding signal is 6.62 upbm affinity estimate (log intensity, higher = more binding, comparable within an allelic series).
For the sequence ATCACTAA, the binding signal was 8.2 upbm affinity estimate (log intensity, higher = more binding, comparable within an allelic series).
As to AATTGGCG, the binding signal is 8.88 upbm affinity estimate (log intensity, higher = more binding, comparable within an allelic series).
For the sequence GCGGCCGA, the binding signal was 6.82 upbm affinity estimate (log intensity, higher = more binding, comparable within an allelic series).
In the case of CTCTGGAA, the binding signal was 6.87 upbm affinity estimate (log intensity, higher = more binding, comparable within an allelic series).
For GGTAAATA, the binding signal was 8.23 upbm affinity estimate (log intensity, higher = more binding, comparable within an allelic series).
With CCTTCGGC, the binding signal was 6.64 upbm affinity estimate (log intensity, higher = more binding, comparable within an allelic series).
Regarding CTTGGGTC, the binding signal was 6.75 upbm affinity estimate (log intensity, higher = more binding, comparable within an allelic series).
Consider CACGACGA, for which the binding signal was 6.8 upbm affinity estimate (log intensity, higher = more binding, comparable within an allelic series).
On to GATAGTTA, for which the binding signal is 8.09 upbm affinity estimate (log intensity, higher = more binding, comparable within an allelic series).
Still for that read-out and setting: as for GCTCCTCC, the figure is 6.55 upbm affinity estimate (log intensity, higher = more binding, comparable within an allelic series).
As to CTCAGCGC, the binding signal is 6.86 upbm affinity estimate (log intensity, higher = more binding, comparable within an allelic series).
In the case of GCTCCGCA, the binding signal is 6.82 upbm affinity estimate (log intensity, higher = more binding, comparable within an allelic series).

The target of another assay is PROP1 (Homo sapiens, UniProt O75360 56-141, F88S). The assay is described as follows: PBM; 200 nM protein, PBS. The note with it: dsDNA, one strand shown.
Sequence of PROP1 (Homo sapiens, UniProt O75360 56-141, F88S) (O75360 56-141 F88S): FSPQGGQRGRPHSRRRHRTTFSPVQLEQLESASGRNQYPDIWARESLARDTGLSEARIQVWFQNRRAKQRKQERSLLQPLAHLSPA
Regarding AATCACCT, the binding signal was 7.3 upbm affinity estimate (log intensity, higher = more binding, comparable within an allelic series).
As for AACTAAAT, the binding signal was 7.5 upbm affinity estimate (log intensity, higher = more binding, comparable within an allelic series).
Same read-out and setting: as for AAATCATG, the figure is 7.26 upbm affinity estimate (log intensity, higher = more binding, comparable within an allelic series); as for AAGTTAAG, 7.07 upbm affinity estimate (log intensity, higher = more binding, comparable within an allelic series).
On to ATTACTAA, for which the binding signal was 7.62 upbm affinity estimate (log intensity, higher = more binding, comparable within an allelic series).
ATATTTGC: the binding signal was 7.34 upbm affinity estimate (log intensity, higher = more binding, comparable within an allelic series).
GGATGCAC: the binding signal is 6.83 upbm affinity estimate (log intensity, higher = more binding, comparable within an allelic series).
In the case of GGAACGCC, the binding signal was 6.68 upbm affinity estimate (log intensity, higher = more binding, comparable within an allelic series).
In the case of CACGTCGC, the binding signal is 6.8 upbm affinity estimate (log intensity, higher = more binding, comparable within an allelic series).
For CCGATGGC, the binding signal is 6.61 upbm affinity estimate (log intensity, higher = more binding, comparable within an allelic series).
Turning to AACTATAT, the binding signal was 7.61 upbm affinity estimate (log intensity, higher = more binding, comparable within an allelic series).
Still for that read-out and setting: as for GGCTGACC, the figure is 6.56 upbm affinity estimate (log intensity, higher = more binding, comparable within an allelic series); as for GCATCTCC, 6.57 upbm affinity estimate (log intensity, higher = more binding, comparable within an allelic series).
As for GTGCGCCA, the binding signal was 6.75 upbm affinity estimate (log intensity, higher = more binding, comparable within an allelic series).
With CCTGTTAC, the binding signal is 7.11 upbm affinity estimate (log intensity, higher = more binding, comparable within an allelic series).
Take CCGCACCC: the binding signal is 6.69 upbm affinity estimate (log intensity, higher = more binding, comparable within an allelic series).
Consider CGGCTCCA, for which the binding signal was 6.74 upbm affinity estimate (log intensity, higher = more binding, comparable within an allelic series).
TCCAATCA: the binding signal was 7.02 upbm affinity estimate (log intensity, higher = more binding, comparable within an allelic series).
For the sequence ACGGTAGG, the binding signal is 6.62 upbm affinity estimate (log intensity, higher = more binding, comparable within an allelic series).
Regarding ATCACTAA, the binding signal is 7.19 upbm affinity estimate (log intensity, higher = more binding, comparable within an allelic series).
Turning to AATTGGCG, the binding signal was 7.29 upbm affinity estimate (log intensity, higher = more binding, comparable within an allelic series).
As for GCGGCCGA, the binding signal is 6.76 upbm affinity estimate (log intensity, higher = more binding, comparable within an allelic series).
As for AATGGGGC, the binding signal was 7.05 upbm affinity estimate (log intensity, higher = more binding, comparable within an allelic series).
In the case of CTCTGGAA, the binding signal was 6.91 upbm affinity estimate (log intensity, higher = more binding, comparable within an allelic series).
Regarding GGTAAATA, the binding signal is 7.4 upbm affinity estimate (log intensity, higher = more binding, comparable within an allelic series).
Turning to CCTTCGGC, the binding signal was 6.53 upbm affinity estimate (log intensity, higher = more binding, comparable within an allelic series).
AATCACAT: the binding signal was 7.46 upbm affinity estimate (log intensity, higher = more binding, comparable within an allelic series).
In the case of CTTGGGTC, the binding signal was 6.83 upbm affinity estimate (log intensity, higher = more binding, comparable within an allelic series).
With CCGAGTTA, the binding signal was 7.14 upbm affinity estimate (log intensity, higher = more binding, comparable within an allelic series).
ATGACCAA: the binding signal was 7.17 upbm affinity estimate (log intensity, higher = more binding, comparable within an allelic series).
CACGACGA: the binding signal is 6.95 upbm affinity estimate (log intensity, higher = more binding, comparable within an allelic series).
Turning to TACCCTAA, the binding signal was 7.04 upbm affinity estimate (log intensity, higher = more binding, comparable within an allelic series).
Turning to GATAGTTA, the binding signal is 7.39 upbm affinity estimate (log intensity, higher = more binding, comparable within an allelic series).
The same measure, in the same setting: as for GCTCCTCC, the figure is 6.45 upbm affinity estimate (log intensity, higher = more binding, comparable within an allelic series); as for CTCAGCGC, 6.88 upbm affinity estimate (log intensity, higher = more binding, comparable within an allelic series).
As for GCTCCGCA, the binding signal was 6.66 upbm affinity estimate (log intensity, higher = more binding, comparable within an allelic series).

Values taken from publication PMC11006913.
